Molecules are shown by their SMILES. Among all 68,000 compounds or so, about 2,700 (4%) showed an effect of 50% or more. The sample holds strong results, similar compounds and a random draw of the others, so the mix is not that of the screen.

The assay concerns Plasmodium berghei. In words: Screen against P. berghei liver stage (PbLuc), transformed with Luciferase, at 2uM. Format: functional, HepG2. The following applies: tested at 2 uM.
Consider `O=C(c1cscn1)N1CCC2(CN(Cc3ccsc3)C2)C1`, for which the INHIBITION is given as -27.26%. The figure for `CCOCC(=O)N1CCC(c2nccn2CC2CC2)CC1` is -1.32%; for `Cc1cc(Br)c(O)c(-c2nc(N3CCCCC3)sc2C)c1` it is 14.95%; for `CCOC(=O)c1cc2n(n1)CCCO2` it is 4.95%. Regarding `CC(C)c1nc(C2CCCN(C(=O)CCn3cncn3)C2)no1` (stereo not given), the INHIBITION is given as 64.16%.

On to `CC(=O)N1CCC(CCNC(C)Cc2ccc(F)cc2)CC1` (stereo not given), for which the INHIBITION is reported as 63.1%. Under `O=C(Cn1ccnc1)N(CCO)CCSc1ccc(Cl)cc1` stands 56.21%. Under `CCn1ncc(CN2CCCC(n3c(=O)oc4ccccc43)C2)c1C` (stereo not given) stands -3.96%. The figure for `Cc1cc2c(=O)n3c(nc2s1)CCN(C(=O)c1cnn(C)c1)CC3` is -18.04%; for `COc1ccccc1-c1ccccc1CC1(C(=O)O)CCNCC1` it is -18.15%; for `CNC(=O)Cc1ccc(NC(=O)NCc2ncc(C)s2)cc1` it is 38.67%.

Consider `NCC1CCC(C(NC(=O)c2ccccn2)c2ccccn2)CC1` (stereo not given), for which the INHIBITION came out at 8.1%. Consider `CCN1CC2(CCC1=O)CCN(Cc1cscn1)CC2`, for which the INHIBITION stood at 50.32%.

As to `O=C(c1ccccn1)N1Cc2nccn2CC(COc2cccnc2)C1` (stereo not given), the INHIBITION turned out to be -28.34%. Under `CCS(=O)(=O)c1ccc(N2CCC(NC(C)=O)CC2)cc1` stands -0.54%; under `CC(CCN(C)C)NC(=O)c1cccc(C(F)(F)F)c1F` (stereo not given), 52.38%; under `CCCc1nc(N2CCCN(c3ncccn3)CC2)c2cnn(C)c2n1`, 17.73%.

Take `COC(=O)CC(NC(=O)CCCn1cccn1)c1ccc(Cl)cc1` (stereo not given): the INHIBITION is -18.57%. Under `CN1C[C@@H](N)C[C@H]1c1nc(-c2ccc3c(c2)OCO3)no1` stands 28.2%.

On to `CC(C)N1CCO[C@H]2CN(C(=O)c3ccncc3)C[C@H]21`, for which the INHIBITION came out at 19.96%. The figure for `Cc1nn(CCC#N)c(C)c1CCC(=O)N(C)C` is -57.94%. The figure for `O=C(NCCc1nnc2n1CCC2)NCC1(c2ccc(F)cc2)CC1` is 81.42%. Under `OC1CCN(c2ccnc(NCCc3ccccc3Cl)n2)C1` (stereo not given) stands 0.72%. For the compound `COc1ccccc1C(CNC(=O)NCc1cc[nH]n1)N1CCCC1` (stereo not given), the INHIBITION is given as -10.44%. In the case of `COc1ccccc1C1CC(=O)Nc2nc(N3CCCCC3)sc21` (stereo not given), the INHIBITION came out at -71.12%. Regarding `Cc1cc(C)n2ncc(CN3CCC(n4cc(CCO)nn4)CC3)c2n1`, the INHIBITION turned out to be 31.51%. Under `CCN(C)Cc1cccc(CNC(=O)CSCc2ccccn2)c1` stands 72.94%; under `Cc1ccc(CN(CCCn2ccnc2)Cc2cc(F)ccc2F)s1`, 20.71%; under `Cc1cc(C(=O)N2CCCC2c2c(C)nn(C)c2C)no1` (stereo not given), 43%. Under `Cc1cc2c(cc1Cl)C=CC1(CCN(CC(=O)NC3CCCC3)CC1)O2` stands 3.58%. The figure for `Cc1csc(C(Cc2ccsc2)NC(=O)CN(C)Cc2cccnc2)n1` (stereo not given) is 55.29%; for `Cn1cnc2c1CCN(CC(=O)N(Cc1ccccc1F)C1CC1)C2` it is 18.99%.

Consider `COCC1Cn2nnc(-c3cnn(C)c3)c2CN1Cc1ccoc1` (stereo not given), for which the INHIBITION amounted to 19.42%.

Consider `Cc1cccc(-c2nc(C)nn2CC(=O)NCC(C)C)c1`, for which the INHIBITION worked out at -9.49%. The figure for `CCNc1cc2c(nn1)CCN(C(=O)C(C)c1c(C)noc1C)C2` (stereo not given) is -45.83%; for `CC[C@H]1N(CC2CCC2)CCC[C@]12CCC(=O)N2Cc1ccncc1` it is 65.54%; for `O=C(NC1CC1)C1CCN(c2nc3nc[nH]c(=O)c3s2)CC1` it is 20.16%. The figure for `N#CCCN(Cc1cccnc1)C(=O)c1ccc(OCC2CC2)cc1` is 56.89%; for `O=C1NCCCCC1NC(=O)N1CCCc2cc(F)ccc21` (stereo not given) it is -30.43%. Under `O=C(CN1CCN(c2ccnc3c(F)ccc(F)c23)CC1)N1CCCC1` stands 3.01%. Consider `CNc1cccc(C2CCCN(C(=O)c3ccn(C)n3)C2)n1` (stereo not given), for which the INHIBITION is given as 15.64%.

As for `CCCS(=O)(=O)N1C[C@H]2CC[C@@H](C1)N(Cc1cscn1)C2=O`, the INHIBITION is 36.28%. Under `CSc1nc2ccsc2c(=O)n1CC(=O)N1CCCCC1C` (stereo not given) stands -24.07%; under `CN(Cc1cccc(C(N)=O)c1)CC1CCCN1c1cccnn1` (stereo not given), 15.67%. Under `CC(=O)Nc1cccc(C(=O)Nc2cnc3n2CCCC3)c1` stands 19.61%; under `Cc1nccc(C(=O)N2CCCN(Cc3cnn(C(C)C)c3)CC2)n1`, 16.6%. The figure for `CCC(NC(=O)c1cnc(N(C)C)nc1C)c1ccncc1` (stereo not given) is 57.34%. In the case of `CN1CCN(c2ccccc2NC(=O)NCCc2ccccc2)CC1`, the INHIBITION amounted to -10%. Under `Cc1c(F)cccc1S(=O)(=O)NC(C)(C)CN` stands 36.53%. The figure for `O=C(O)c1cc2c(nc1-c1ccncc1)CCN(C1CCOC1)CC2` (stereo not given) is -6.71%; for `CN(C)S(=O)(=O)N1CCC2(CCCN(Cc3ccc(F)cc3)C2=O)C1` (stereo not given) it is -37.84%; for `OCC(CO)Nc1nc(C(F)F)nc2ccccc12` it is -11.32%. The figure for `CN(C(=O)c1ccc[nH]1)C1CC(=O)N(Cc2ccccc2)C1=O` (stereo not given) is 29.91%; for `NC(=O)N1CCc2ncc(CNC(=O)CC3CC3)n2CC1` it is 25.08%.

On to `CN(Cc1cccc(O)c1)C(=O)c1ccc(CCC(C)(C)O)cc1`, for which the INHIBITION worked out at 19.75%.

Regarding `FC(F)(F)c1ccnc(N2CCC(c3nccn3CC3CC3)CC2)n1`, the INHIBITION is -0.62%. For the compound `CC(C)Oc1cccc(C(=O)C2CCCN(C(=O)c3cncs3)C2)c1` (stereo not given), the INHIBITION is 30.07%. Under `OC1(CNc2cccc(F)c2)CCNCC1` stands -14.66%. The figure for `Cc1ccc(CN2CCN(Cc3ccc(N(C)C)nc3)CC2=O)cc1C` is 61.3%; for `O=C(c1ccc(F)c(F)c1)N1CCC(Cn2cc(CO)nn2)CC1` it is 20.91%; for `CN(c1ccc(CNC(=O)c2ccc(O)nc2)cc1)C1CCCCC1` it is 51.76%.

Turning to `COc1ccccc1CC(=O)N1CCCC(n2nc(C)nc2C)C1` (stereo not given), the INHIBITION was 59.23%. The figure for `Cc1cccc(CN2CCO[C@H]3[C@H](Oc4ccccn4)CC[C@@H]32)n1` is 64.44%; for `COc1nc2ccn(CCc3scnc3C)c(=O)c2cc1C#N` it is 0.31%; for `CSc1ccc(C(C)NC(=O)c2cc(C)on2)cc1` (stereo not given) it is -121.09%.

Values taken from ChEMBL document CHEMBL4513216, “Probing the Open Global Health Chemical Diversity Library for Multistage-Active Starting Points for Next-Generation Antimalarials” (ACS Infect Dis, 2020).
